# According to PubChem BioAssay AID1159580 (chemical genetic matrix, 2015):
# The campaign covered roughly 5,500 compounds. About 2,000 (36%) were called active. Roughly 18% stayed inconclusive and do not appear here. Some of the results follow. A number with no mark means an inactive call. Cut-off read from the data, not from the text of the source: active = normalized growth mostly below about 0.91 (no sharp cut-off); inconclusive = no clear call, values can overlap the other calls; inactive = mostly above about 0.92.
# Assay: chemical genetic growth profiling, strain panel (AID 1159580);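 note: tested at 20 µM; growth read once vehicle control cultures reached saturation at 30 °C; 1 = growth at the plate median or of vehicle wells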
# Conditions: S. cerevisiae deletion strains, growth OD
compound,measurement,setting,value
O=c1c(O)c(-c2ccc(O)c(O)c2)oc2c(O[C@@H]3O[C@H](CO)[C@H](O)[C@@H](O)[C@H]3O)c(O)cc(O)c12,normalized growth,"locus YAL021C, strain ccr4, stronger effect = lower value",1.01
same,normalized growth,"locus YAL026C, strain drs2, stronger effect = lower value",1.03
same,normalized growth,"locus YAL030W, strain snc1, stronger effect = lower value",1.01
same,normalized growth,"locus YBL061C, strain skt5, stronger effect = lower value",1.01
same,normalized growth,"locus YBR009C, strain hhf1, stronger effect = lower value",1.02
same,normalized growth,"locus YBR023C, strain chs3, stronger effect = lower value",1.03
same,normalized growth,"locus YBR171W, strain sec66, stronger effect = lower value",1.02
same,normalized growth,"locus YBR231C, strain swc5, stronger effect = lower value",1.01
same,normalized growth,"locus YBR279W, strain paf1, stronger effect = lower value",1.01
same,normalized growth,"locus YCL011C, strain gbp2, stronger effect = lower value",1.03
same,normalized growth,"locus YCL016C, strain dcc1, stronger effect = lower value",1.02
same,normalized growth,"locus YCL061C, strain MRC1, stronger effect = lower value",1
same,normalized growth,"locus YCL069W, strain vba3, stronger effect = lower value",1.03
same,normalized growth,"locus YCR088W, strain abp1, stronger effect = lower value",1
same,normalized growth,"locus YDL005C, strain med2, stronger effect = lower value",1
same,normalized growth,"locus YDL040C, strain nat1, stronger effect = lower value",1.01
same,normalized growth,"locus YDR001C, strain nth1, stronger effect = lower value",1.02
same,normalized growth,"locus YDR069C, strain doa4, stronger effect = lower value",1.03
same,normalized growth,"locus YDR137W, strain rgp1, stronger effect = lower value",0.988
same,normalized growth,"locus YDR159W, strain sac3, stronger effect = lower value",0.997
same,normalized growth,"locus YDR195W, strain ref2",0.965
same,normalized growth,"locus YDR297W, strain sur2, stronger effect = lower value",1.03
same,normalized growth,"locus YDR334W, strain swr1, stronger effect = lower value",1.02
same,normalized growth,"locus YDR335W, strain msn5, stronger effect = lower value",1.02
same,normalized growth,"locus YDR392W, strain spt3, stronger effect = lower value",0.978
same,normalized growth,"locus YEL003W, strain gim4, stronger effect = lower value",1.02
same,normalized growth,"locus YEL037C, strain rad23, stronger effect = lower value",1.01
same,normalized growth,"locus YEL061C, strain CIN8 (second series), stronger effect = lower value",1.03
same,normalized growth,"locus YER015W, strain faa2, stronger effect = lower value",1
same,normalized growth,"locus YER016W, strain bim1, stronger effect = lower value",1.01
same,normalized growth,"locus YER111C, strain swi4, stronger effect = lower value",1.01
same,normalized growth,"locus YER155C, strain BEM2 (second series), stronger effect = lower value",1.04
same,normalized growth,"locus YFR010W, strain ubp6, stronger effect = lower value",1.01
same,normalized growth,"locus YGL167C, strain pmr1, stronger effect = lower value",1.02
same,normalized growth,"locus YGL173C, strain kem1, stronger effect = lower value",1.02
same,normalized growth,"locus YGL227W, strain vid30, stronger effect = lower value",0.999
same,normalized growth,"locus YGL240W, strain doc1, stronger effect = lower value",1.01
same,normalized growth,"locus YGL253W, strain hxk2, stronger effect = lower value",1.02
same,normalized growth,"locus YHR013C, strain ard1, stronger effect = lower value",1.02
same,normalized growth,"locus YHR027C, strain rpn1, stronger effect = lower value",0.998
same,normalized growth,"locus YHR030C, strain SLT2, stronger effect = lower value",0.895
same,normalized growth,"locus YHR079C, strain IRE1, stronger effect = lower value",0.886
same,normalized growth,"locus YHR142W, strain chs7, stronger effect = lower value",1.04
same,normalized growth,"locus YJL092W, strain hpr5, stronger effect = lower value",1.01
same,normalized growth,"locus YJL095W, strain BCK1 (second series), stronger effect = lower value",1.01
same,normalized growth,"locus YJL095W, strain BCK1, stronger effect = lower value",0.895
same,normalized growth,"locus YJL115W, strain asf1, stronger effect = lower value",1
same,normalized growth,"locus YJL129C, strain trk1, stronger effect = lower value",1
same,normalized growth,"locus YJL154C, strain vps35, stronger effect = lower value",1.02
same,normalized growth,"locus YJL164C, strain tpk1, stronger effect = lower value",1.03
same,normalized growth,"locus YJL166W, strain qcr8, stronger effect = lower value",1.04
same,normalized growth,"locus YJL187C, strain SWE1, stronger effect = lower value",1.03
same,normalized growth,"locus YJR066W, strain TOR1, stronger effect = lower value",0.914
same,normalized growth,"locus YKL160W, strain elf1, stronger effect = lower value",1
same,normalized growth,"locus YKR026C, strain gcn3, stronger effect = lower value",1.01
same,normalized growth,"locus YKR091W, strain srl3, stronger effect = lower value",1.02
same,normalized growth,"locus YLL001W, strain dnm1, stronger effect = lower value",0.989
same,normalized growth,"locus YLL026W, stronger effect = lower value",1.01
same,normalized growth,"locus YLL041C, strain sdh2, stronger effect = lower value",1.02
same,normalized growth,"locus YLR027C, strain aat2, stronger effect = lower value",1.03
same,normalized growth,"locus YLR113W, strain HOG1, stronger effect = lower value",0.834 (active)
same,normalized growth,"locus YLR221C, strain rsa3, stronger effect = lower value",1
same,normalized growth,"locus YLR258W, strain gsy2, stronger effect = lower value",1.01
same,normalized growth,"locus YLR262C, strain YPT6 (second series), stronger effect = lower value",1.06
same,normalized growth,"locus YLR320W, strain mms22, stronger effect = lower value",1.01
same,normalized growth,"locus YLR342W, strain FKS1, stronger effect = lower value",1.02
same,normalized growth,"locus YLR357W, strain rsc2, stronger effect = lower value",0.988
same,normalized growth,"locus YLR370C, strain arc18, stronger effect = lower value",1.02
same,normalized growth,"locus YLR384C, strain iki3, stronger effect = lower value",1
same,normalized growth,"locus YML120C, strain ndi1, stronger effect = lower value",1.01
same,normalized growth,"locus YMR058W, strain fet3, stronger effect = lower value",1.01
same,normalized growth,"locus YMR125W, strain sto1, stronger effect = lower value",1
same,normalized growth,"locus YMR129W, stronger effect = lower value",1.01
same,normalized growth,"locus YMR205C, strain PFK2, stronger effect = lower value",1.02
same,normalized growth,"locus YMR231W, strain pep5, stronger effect = lower value",1
same,normalized growth,"locus YNL071W, strain lat1, stronger effect = lower value",1.03
same,normalized growth,"locus YNL183C, strain NPR1, stronger effect = lower value",0.913
same,normalized growth,"locus YNL209W, strain ssb2, stronger effect = lower value",1.02
same,normalized growth,"locus YNL248C, strain rpa49, stronger effect = lower value",0.988
same,normalized growth,"locus YNL322C, strain KRE1 (second series), stronger effect = lower value",1
same,normalized growth,"locus YNR049C, strain mso1, stronger effect = lower value",1.02
same,normalized growth,"locus YOR001W, strain rrp6, stronger effect = lower value",1.01
same,normalized growth,"locus YOR070C, strain gyp1, stronger effect = lower value",1.01
same,normalized growth,"locus YOR080W, strain dia2, stronger effect = lower value",1.01
same,normalized growth,"locus YOR083W, strain WHI5, stronger effect = lower value",1.03
same,normalized growth,"locus YOR106W, strain vam3, stronger effect = lower value",1.01
same,normalized growth,"locus YOR231W, strain MKK1, stronger effect = lower value",0.91
same,normalized growth,"locus YOR265W, strain rbl2, stronger effect = lower value",1.04
same,normalized growth,"locus YOR270C, strain vph1, stronger effect = lower value",1.11
same,normalized growth,"locus YOR290C, strain snf2, stronger effect = lower value",1.03
same,normalized growth,"locus YPL051W, strain arl3, stronger effect = lower value",1.01
same,normalized growth,"locus YPL078C, strain atp4, stronger effect = lower value",1.01
same,normalized growth,"locus YPL106C, strain sse1, stronger effect = lower value",0.971
same,normalized growth,"locus YPL240C, strain hsp82, stronger effect = lower value",1.02
same,normalized growth,"locus YPL256C, strain CLN2, stronger effect = lower value",0.868
